Data on 40 sequences can be found in the supplement of paper PMC10338343.

± gives the standard deviation. Bounds are passed on as bounds.

One assay has as its system MILI (PIWIL2) piRISC loaded with piRNA #1 (26 nt). The assay can be described thus: pre-steady-state target cleavage rate (min^-1); guide: piRNA #1 5'p-UGAGGUAGUAGGUUGUAUAGUAUCCA; higher = faster piRNA-guided slicing of the target. To be noted: auxiliary factor: 500 nM mouse GTSF1. The procedure, abridged: (§1)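 Active affinity-purified piRISC (1 nM) loaded with one synthetic guide was mixed with a transcribed, DNA-blocked target RNA library (0.1 nM), with or without 500 nM GTSF1 partner protein, in HEPES–potassium acetate buffer at 33 °C for 0–8 or 0–960 min. Uncleaved targets were sequenced, normalised to depth and to weakly complementary targets, and pooled across three trials, with k3 capped at 0.0001 min^-1. The pre-steady-state cleavage rate was determined with a burst-and-steady-state fit.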
On to GGAGACCUUAGCUAUACAACCUACUACCUCA, for which the “pre-steady-state target cleavage rate” value is 0.112 ± 0.015.
The same measure, in the same setting: as for GGAGACCGUACUAUACAACCUACUACCUCA, the figure is 0.157 ± 0.021; as for GGAGAGGAUACUAUACUACCUUCUACCUCA, 0.0158 ± 0.0024.
Same read-out and setting: as for GGAGUGGAUACAUACAACCUACUACCUCA, the figure is 0.131 ± 0.011.
On the same count and under the same terms, the result for GGAGUGGAUACUAUACAACCUAUCUACCUCA reads 0.113 ± 0.0078; that for GGAGACCUAACUAUACAACCUACUACCUCCA, 0.123 ± 0.021; that for GGAGACCAUACUAUCAACCUACUACCUCA, 0.199 ± 0.022.
As for GGAGUGGAUACUAUUCAACCAACUACCUCA, the “pre-steady-state target cleavage rate” value was determined as 0.0045 ± 0.002.
Still for that read-out and setting: as for GGAGUGGAUACUAUACAACCUACUACCUACA, the figure is 0.122 ± 0.013; as for GGAGACCAUACUAUACAACCUACUUCCACA, 0.0785 ± 0.018; as for GGAGAGGAUACUAUACAACCUACUGCCUCA, 0.126 ± 0.014.
Same read-out and setting: as for GGAGACGAUACUAUACAACCUACUACCACA, the figure is 0.185 ± 0.018.
On the same count and under the same terms, as for GGAGACCUUACUAUACCAACCUACUACCUCA, the figure is 0.00685 ± 0.0036; as for GGAGACGAAACUAUACAACCUACUACCUGA, 0.149 ± 0.039; as for GGAGACGAUACUAUUCAACCUACUUCCUCA, 0.0306 ± 0.0097.
GGAGACGAUACUAUACAACCUAGAUCCUCA: the “pre-steady-state target cleavage rate” value came to 0.00708 ± 0.0033.
Turning to GGAGAGGAUACUUUACAACCUACUAGCUCA, the “pre-steady-state target cleavage rate” value stood at 0.0731 ± 0.013.
The same measure, in the same setting: the result for GGAGACGAUACUAUACAACCUACUAGCUCA reads 0.11 ± 0.019.
GGAGACGAAUGUAUACAACCUACUACCUCA: the “pre-steady-state target cleavage rate” value was 0.124 ± 0.011.
Same read-out and setting: the result for GGAGAGGAUACUAUACAAGCUACAACCUCA reads 0.0872 ± 0.017; that for GGAGAGGAUACUAUACAACGUACUACGUCA, 0.0115 ± 0.0029.
Same read-out and setting: the result for GGAGACCUAACUAUACAACCUACUACCCA reads 0.0749 ± 0.027; that for GGAGACCAUACUAUACAACCAACUACGUCA, 0.00313 ± 0.003; that for GGAGACGAUACUAUUCAACCAACUACCUCA, 0.00612 ± 0.0026.
With “GGAGACCUAUGAUAUGUACCUACAUGGAGA [g8:g13:cont:t1A]”, the “pre-steady-state target cleavage rate” value is < 0.0001.
The same measure, in the same setting: the result for GGAGACCUUACUAUACAACGUACUUCCUCA reads 0.0242 ± 0.0053.
Regarding GGAGUGGAUUCUAUACAACCUACUACCUGA, the “pre-steady-state target cleavage rate” value is 0.0905 ± 0.012.
Same read-out and setting: the result for GGAGAGGAUACUGAUACAACCUACUACCUCA reads 0.17 ± 0.014.
Same read-out and setting: as for GGAGACGAUUCUAUUCAACCUACUACCUCA, the figure is 0.231 ± 0.014; as for GGAGACCAUACUUUACAACCUACUACCUGA, 0.0887 ± 0.018; as for GGAGUGGAUACUAUUCUACCUACUACCUCA, 0.19 ± 0.011.
Turning to GGAGUGGUUACUUUACAACCUACUACCUCA, the “pre-steady-state target cleavage rate” value was 0.162 ± 0.0089.
Still for that read-out and setting: as for GGAGAGAAUACUAUACAACCUACUACCUCA, the figure is 0.177 ± 0.01; as for GGAGACGAUCCUAUACAACCUACUACCUCA, 0.174 ± 0.025; as for GGAGAGGAUACAAUACAACCUACUACCUGA, 0.0513 ± 0.0087.
The same measure, in the same setting: as for GGAGACGAUACAAUACAACCUACUACCUCA, the figure is 0.158 ± 0.012; as for GGAGACCAUACUUAUACAACCUACUACCUCA, 0.132 ± 0.016; as for GGAGAGGAUACUAUACAUCCUACUACCUCA, 0.28 ± 0.023.
Take GGAGACCAUACUAUUCAACCUACUACCUCA: the “pre-steady-state target cleavage rate” value came to 0.189 ± 0.016.
On the same count and under the same terms, the result for GGAGUGGAUAGUAUACAACCUACUAGCUCA reads 0.00679 ± 0.003.

For another assay, the system named is EfPiwi piRISC loaded with piRNA #1 (26 nt). As to the kind of experiment: pre-steady-state target cleavage rate (min^-1); auxiliary factor: 500 nM Ephydatia muelleri Gtsf1; guide: piRNA #1 5'p-UGAGGUAGUAGGUUGUAUAGUAUCCA; MIWI and MILI are mouse PIWI proteins and EfPiwi is from a freshwater sponge; tags in brackets are library labels; higher = faster piRNA-guided slicing of the target.
Details: not given
In outline: as §1
GGAGACCUUAGCUAUACAACCUACUACCUCA: the “pre-steady-state target cleavage rate” value turned out to be 0.0684 ± 0.027.
Same read-out and setting: the result for GGAGACCGUACUAUACAACCUACUACCUCA reads 0.156 ± 0.049; that for GGAGAGGAUACUAUACUACCUUCUACCUCA, 0.00328 ± 0.0026; that for GGAGUGGAUACAUACAACCUACUACCUCA, 0.131 ± 0.048.
On the same count and under the same terms, the result for GGAGUGGAUACUAUACAACCUAUCUACCUCA reads 0.00584 ± 0.0027; that for GGAGACCUAACUAUACAACCUACUACCUCCA, 0.015 ± 0.0066; that for GGAGACCAUACUAUCAACCUACUACCUCA, 0.0101 ± 0.005.
The same measure, in the same setting: the result for GGAGUGGAUACUAUUCAACCAACUACCUCA reads 0.00404 ± 0.0021.
On to GGAGUGGAUACUAUACAACCUACUACCUACA, for which the “pre-steady-state target cleavage rate” value was 0.068 ± 0.024.
Same read-out and setting: the result for GGAGACCAUACUAUACAACCUACUUCCACA reads 0.0032 ± 0.0032; that for GGAGAGGAUACUAUACAACCUACUGCCUCA, 0.00919 ± 0.0038.
On the same count and under the same terms, as for GGAGACGAUACUAUACAACCUACUACCACA, the figure is 0.00487 ± 0.0013.
The same measure, in the same setting: as for GGAGACCUUACUAUACCAACCUACUACCUCA, the figure is 0.00457 ± 0.0029; as for GGAGACGAAACUAUACAACCUACUACCUGA, 0.00491 ± 0.0026.
Regarding GGAGACGAUACUAUUCAACCUACUUCCUCA, the “pre-steady-state target cleavage rate” value is 0.00413 ± 0.0031.
Same read-out and setting: as for GGAGACGAUACUAUACAACCUAGAUCCUCA, the figure is 0.00272 ± 0.0017.
On the same count and under the same terms, the result for GGAGAGGAUACUUUACAACCUACUAGCUCA reads 0.00183 ± 0.0016.
On the same count and under the same terms, as for GGAGACGAUACUAUACAACCUACUAGCUCA, the figure is 0.00381 ± 0.0011; as for GGAGACGAAUGUAUACAACCUACUACCUCA, 0.00736 ± 0.0043.
Turning to GGAGAGGAUACUAUACAAGCUACAACCUCA, the “pre-steady-state target cleavage rate” value was 0.00258 ± 0.0015.
For GGAGAGGAUACUAUACAACGUACUACGUCA, the “pre-steady-state target cleavage rate” value came out at 0.00349 ± 0.0018.
The same measure, in the same setting: as for GGAGACCUAACUAUACAACCUACUACCCA, the figure is 0.00326 ± 0.0026.
Same read-out and setting: as for GGAGACCAUACUAUACAACCAACUACGUCA, the figure is 0.00504 ± 0.004.
Same read-out and setting: as for GGAGACGAUACUAUUCAACCAACUACCUCA, the figure is 0.00444 ± 0.002; as for “GGAGACCUAUGAUAUGUACCUACAUGGAGA [g8:g13:cont:t1A]”, < 0.0001; as for GGAGACCUUACUAUACAACGUACUUCCUCA, 0.00315 ± 0.0021.
For GGAGUGGAUUCUAUACAACCUACUACCUGA, the “pre-steady-state target cleavage rate” value was found to be 0.00261 ± 0.002.
On the same count and under the same terms, the result for GGAGAGGAUACUGAUACAACCUACUACCUCA reads 0.00615 ± 0.0037; that for GGAGACGAUUCUAUUCAACCUACUACCUCA, 0.00706 ± 0.0046.
As for GGAGACCAUACUUUACAACCUACUACCUGA, the “pre-steady-state target cleavage rate” value worked out at 0.00591 ± 0.0031.
The same measure, in the same setting: as for GGAGUGGAUACUAUUCUACCUACUACCUCA, the figure is 0.00571 ± 0.0035; as for GGAGUGGUUACUUUACAACCUACUACCUCA, 0.00342 ± 0.0031; as for GGAGAGAAUACUAUACAACCUACUACCUCA, 0.0106 ± 0.0053.
The same measure, in the same setting: as for GGAGACGAUCCUAUACAACCUACUACCUCA, the figure is 0.0157 ± 0.0085.
On the same count and under the same terms, as for GGAGAGGAUACAAUACAACCUACUACCUGA, the figure is 0.0036 ± 0.0016.
In the case of GGAGACGAUACAAUACAACCUACUACCUCA, the “pre-steady-state target cleavage rate” value turned out to be 0.0117 ± 0.0044.
On the same count and under the same terms, the result for GGAGACCAUACUUAUACAACCUACUACCUCA reads 0.0757 ± 0.028; that for GGAGAGGAUACUAUACAUCCUACUACCUCA, 0.0116 ± 0.0055.
The same measure, in the same setting: the result for GGAGACCAUACUAUUCAACCUACUACCUCA reads 0.0056 ± 0.0032; that for GGAGUGGAUAGUAUACAACCUACUAGCUCA, 0.00291 ± 0.0018.
